Data: PubChem BioAssay (EPA / NIEHS)
Inconclusive results are not listed. The source made the active and inactive calls. How the source made its calls, unless noted: active means hit-call score of the fitted dose curve at least 0.9, where 1 is the maximum; inactive means score below 0.9.

Key:
[1] = system: turtle Thyroid Hormone Receptor, alpha (TRa), gene 101949057; assay: ATG_trTRa_XSP2: Attagene TRANS-FACTORIAL Multi-Species (XSP1) HepG2 Assay for turtle Thyroid Hormone Receptor, alpha (TRa) (AID 2283834; active means hit-call score of the fitted dose curve at least 0.9, where 1 is the maximum;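 further: hits raise reporter mRNA over the DMSO baseline so AC50 marks activators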)
Method in brief: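 HepG2 cells transiently transfected with multiplexed GAL4-UAS reporter units expressing chimeric NR-Gal4 proteins were dosed for 24 hours. Reporter mRNA was quantified by RT-PCR with 6-FAM labelling and capillary electrophoresis, gain of signal scored against DMSO.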

[2] = ATG_M_61_XSP2: Attagene TRANS-FACTORIAL Multi-Species (XSP2) HepG2 Assay for M61 Transcription Factor (Internal Marker) (AID 2283835);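 further: reporter mRNA of an internal background marker read by RT-PCR and capillary electrophoresis; active means a rise in signal above the DMSO baseline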
Method in brief: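 Transient MRTU transfection of human HepG2; 24 h chemical dosing with 3 nM 6-alpha-fluorotestosterone + 1.5 nM norgestrel added for AR stimulation. RNA isolated, RT, PCR, FAM-labelled, HpaI cut, CE read. Positive direction vs DMSO.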

[3] = molecular target: zebrafish Thyroid Hormone Receptor beta (TRb), thrb (gene 30607) (UniProt Q9PVE4); assay: ATG_zfTRb_XSP2: Attagene TRANS-FACTORIAL Multi-Species (XSP1) HepG2 Assay for zebrafish Thyroid Hormone Receptor beta (TRb) (AID 2283836; active means hit-call score of the fitted dose curve at least 0.9, where 1 is the maximum)
Method in brief: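 Reporter transcripts measured by RT-PCR, 6-FAM labelling, HpaI digestion and capillary electrophoresis after 24 h chemical exposure. Human HepG2 cells carry an exogenous zebrafish TRb-GAL4 chimera; medium included 3 nM 6-alpha-fluorotestosterone plus 1.5 nM norgestrel.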

[4] = molecular target: human Thyroid hormone Receptor alpha (TRa), THRA (gene 7067) (UniProt P10827); assay: ATG_hTRa_XSP2: Attagene TRANS-FACTORIAL Multi-Species (XSP2) HepG2 Assay for human Thyroid hormone Receptor alpha (TRa) (AID 2283838; active means hit-call score of the fitted dose curve at least 0.9, where 1 is the maximum)
Procedure: ATG_XSP2_multi-species_TRANS is a cell-based, multiplexed assay created by modifying the existing Attagene TRANS-FACTORIAL system to include a panel of nuclear receptors from some or all the following species: human (Homo sapiens), mouse (Mus musculus), frog (Xenopus laevis), zebrafish (Danio rerio), chicken (Gallus gallus), and turtle (Chrysemys picta). The ECOTOX-FACTORIAL format uses HepG2, a human liver cell line, with measurements taken at 24 hours after chemical dosing in a 24-well plate. Xsp2 included 3 nM 6-alpha-fluorotestosterone and 1.5 nM norgestrel to stimulate the androgen receptor.ATG_hTRa_XSP2 is one of 29 assay components measured or calculated from the ATG_XSP2_multi-species_TRANS assay. It is designed to make measurements of mRNA induction, a form of inducible reporter, as detected with fluorescence intensity signals by Reverse transcription polymerase chain reaction (RT-PCR) and Capillary electrophoresis technology.The assay endpoint ATG_hTRa_XSP2 was analyzed in the positive analysis fitting direction relative to DMSO as the negative control and baseline of activity. […] Furthermore, this assay endpoint can be referred to as a primary readout, because this assay has produced multiple assay endpoints where this one serves a reporter gene function. […]

[5] = molecular target: frog Thyroid hormone Receptor alpha (TRa), thra-a (gene 397942) (UniProt P15204); assay: ATG_frTRa_XSP2: Attagene TRANS-FACTORIAL Multi-Species (XSP2) HepG2 Assay for frog Thyroid hormone Receptor alpha (TRa) (AID 2283839; active means hit-call score of the fitted dose curve at least 0.9, where 1 is the maximum)
Method in brief: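 HepG2 cells transiently transfected with multiplexed GAL4-UAS reporter units expressing chimeric frog TRα-Gal4; reporter mRNA read 24 h after dosing by RT-PCR, FAM-labelled primer extension, HpaI digest and capillary electrophoresis. Gain of signal fitted versus DMSO.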

[6] = molecular target: human Thyroid hormone Receptor beta (TRb), THRB (gene 7068) (UniProt P10828); assay: ATG_hTRb_XSP2: Attagene TRANS-FACTORIAL Multi-Species (XSP2) HepG2 Assay for human Thyroid hormone Receptor beta (TRb) (AID 2283840; active means hit-call score of the fitted dose curve at least 0.9, where 1 is the maximum;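 further: actives raise reporter mRNA so potency reflects agonist-like gain of signal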)
Method in brief: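 HepG2 cells were transiently transfected with GAL4-UAS multiplexed reporter units expressing chimeric NR-Gal4 proteins, dosed 24 h; reporter mRNA was quantified by RT-PCR, fluorescent labeling, HpaI digestion and capillary electrophoresis, fitted for gain of signal versus DMSO.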

[7] = CEETOX_H295R_11DCORT_noMTC: CeeTox H295R High-throughput Steroidogenesis Assay for 11-Deoxycortisol (11DCORT), maximum tolerated concentration (MTC) filtered results only (AID 2283911); conditions: actives raise or lower the signal
Method in brief: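 HPLC-MS/MS read-out of 11-deoxycortisol after MTBE extraction of H295R medium. Cells: forskolin 10 uM pre-stimulation 48 h, chemical 48 h, 0.1% DMSO final. Bidirectional fit vs DMSO baseline; no MTC filtering.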

[8] = CEETOX_H295R_OHPREG_noMTC: CeeTox H295R High-throughput Steroidogenesis Assay for OH-Pregnenolone (OHPREG), maximum tolerated concentration (MTC) filtered results only (AID 2283912); conditions: actives raise or lower the signal
Method in brief: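 H295R; 10 uM forskolin 48 h pre-stim; test cpd in DMSO (0.1% final) 48 h; media MTBE-extracted, HPLC-MS/MS for OH-pregnenolone; bidirectional fit vs DMSO; no MTC (MTT) filtering.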

[9] = CEETOX_H295R_OHPROG_noMTC: CeeTox H295R High-throughput Steroidogenesis Assay for OH-Progesterone (OHPROG), maximum tolerated concentration (MTC) filtered results only (AID 2283914); conditions: actives raise or lower the signal
Procedure: CEETOX_H295R is a cell-based, multiplexed-readout assay that uses H295R, a human adrenal gland cell line, with measurements taken at 48 hours after chemical dosing in a 96-well plate.CEETOX_H295R_OHPROG_noMTC is one of 12 assay component(s) measured or calculated from the CEETOX_H295R assay (11 hormones and 1 viability assay). It is designed to make measurements of hormone induction, a form of inducible reporter, as detected with […] by HPLC-MS-MS technology. The concentrations for these components have not been pre-filtered for the maximum tolerated concentration (MTC) based on the MTT assay (_noMTC).Data from the assay component CEETOX_H295R_OHPROG_noMTC was analyzed into 1 assay endpoint. This assay endpoint, CEETOX_H295R_OHPROG_noMTC, was analyzed with bidirectional fitting relative to DMSO as the negative control and baseline of activity. […]
Cell culture and media preparation procedures were conducted in accordance with OECD Test No. 456 guidelines, with minor modifications. […] For steroid quantification, media samples were shipped to OpAns, LLC (Durham, NC) on dry ice, and samples were thawed to room temperature prior to liquid-liquid extraction. […] Steroid hormones were separated by HPLC, eluted using a reverse phase C18 gradient with electrospray positive ionization, followed by quantification by tandem mass spectrometry (MS/MS). […]

Chain of human Thyroid hormone Receptor alpha (TRa), THRA (gene 7067) (P10827 whole entry, looked up): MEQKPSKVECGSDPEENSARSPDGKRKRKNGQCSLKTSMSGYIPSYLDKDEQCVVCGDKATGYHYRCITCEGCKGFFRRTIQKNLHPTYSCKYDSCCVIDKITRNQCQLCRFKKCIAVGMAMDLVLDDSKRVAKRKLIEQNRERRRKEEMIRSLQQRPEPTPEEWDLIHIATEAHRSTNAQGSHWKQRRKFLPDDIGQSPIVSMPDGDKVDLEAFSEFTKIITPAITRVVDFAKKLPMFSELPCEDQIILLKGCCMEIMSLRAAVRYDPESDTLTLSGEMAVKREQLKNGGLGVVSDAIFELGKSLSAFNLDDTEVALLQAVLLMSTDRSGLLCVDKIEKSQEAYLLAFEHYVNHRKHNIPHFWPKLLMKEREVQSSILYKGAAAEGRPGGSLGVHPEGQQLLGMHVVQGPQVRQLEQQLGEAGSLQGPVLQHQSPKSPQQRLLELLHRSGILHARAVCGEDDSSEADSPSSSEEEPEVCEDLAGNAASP
Chain of zebrafish Thyroid Hormone Receptor beta (TRb), thrb (gene 30607) (Q9PVE4 whole entry, looked up, the tested form may be a part): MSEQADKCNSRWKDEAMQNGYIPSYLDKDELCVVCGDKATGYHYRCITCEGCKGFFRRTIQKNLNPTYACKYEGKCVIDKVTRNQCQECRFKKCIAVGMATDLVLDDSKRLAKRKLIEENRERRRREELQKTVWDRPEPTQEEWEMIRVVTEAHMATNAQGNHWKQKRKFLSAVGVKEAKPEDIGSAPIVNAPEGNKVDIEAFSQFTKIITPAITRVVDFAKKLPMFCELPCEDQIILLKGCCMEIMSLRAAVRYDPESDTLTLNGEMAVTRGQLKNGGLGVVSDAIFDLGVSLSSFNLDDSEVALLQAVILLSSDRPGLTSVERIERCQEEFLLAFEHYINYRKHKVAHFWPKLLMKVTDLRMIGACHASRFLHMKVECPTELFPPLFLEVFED
Chain of human Thyroid hormone Receptor beta (TRb), THRB (gene 7068) (P10828 whole entry, looked up, the tested form may be a part): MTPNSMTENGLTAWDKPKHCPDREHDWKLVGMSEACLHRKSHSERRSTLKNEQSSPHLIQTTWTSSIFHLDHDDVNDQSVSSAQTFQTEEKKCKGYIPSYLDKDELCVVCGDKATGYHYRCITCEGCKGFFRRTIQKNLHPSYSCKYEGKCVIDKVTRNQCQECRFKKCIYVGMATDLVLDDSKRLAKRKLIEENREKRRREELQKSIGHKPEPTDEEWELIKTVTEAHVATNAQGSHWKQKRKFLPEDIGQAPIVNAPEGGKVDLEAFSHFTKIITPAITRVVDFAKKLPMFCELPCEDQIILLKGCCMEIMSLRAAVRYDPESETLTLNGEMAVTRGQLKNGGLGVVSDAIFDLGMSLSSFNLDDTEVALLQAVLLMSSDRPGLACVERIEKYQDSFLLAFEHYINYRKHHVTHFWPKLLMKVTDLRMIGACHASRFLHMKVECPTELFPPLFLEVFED
Chain of frog Thyroid hormone Receptor alpha (TRa), thra-a (gene 397942) (P15204 whole entry, looked up, the tested form may be a part): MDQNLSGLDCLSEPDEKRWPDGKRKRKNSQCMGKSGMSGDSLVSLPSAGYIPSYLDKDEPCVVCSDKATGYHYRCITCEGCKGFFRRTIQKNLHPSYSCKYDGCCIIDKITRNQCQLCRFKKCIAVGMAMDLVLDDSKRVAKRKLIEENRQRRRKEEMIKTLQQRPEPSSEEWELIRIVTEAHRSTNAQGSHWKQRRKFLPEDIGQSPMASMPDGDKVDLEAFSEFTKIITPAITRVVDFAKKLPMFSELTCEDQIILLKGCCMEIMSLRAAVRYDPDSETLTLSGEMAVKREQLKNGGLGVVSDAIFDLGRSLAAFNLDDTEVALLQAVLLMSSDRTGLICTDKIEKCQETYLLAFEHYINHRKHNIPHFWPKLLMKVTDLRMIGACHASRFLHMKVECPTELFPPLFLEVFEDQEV

SMILES: C[C@]12CC[C@H]3C(=CCc4cc(O)ccc43)[C@@H]1CCC2=O
- outcome [1]: inactive
- outcome [2]: inactive
- outcome [3]: inactive
- outcome [4]: inactive
- outcome [5]: inactive
- outcome [6]: inactive

SMILES: O=C(c1ccccc1)c1ccc(O)cc1O
- outcome [2]: inactive
- outcome [3]: inactive
- outcome [4]: inactive

SMILES: CC(C)(C)c1cc(CCC(=O)NCCCCCCNC(=O)CCc2cc(C(C)(C)C)c(O)c(C(C)(C)C)c2)cc(C(C)(C)C)c1O
- outcome [7]: inactive
- outcome [8]: inactive
- AC50 [9]: 0.203 µM (active)

SMILES: Nc1c(Br)cc([N+](=O)[O-])cc1Br
- outcome [7]: inactive
- outcome [8]: inactive
- AC50 [9]: 20.7 µM (active)
